Laboratory results as given in PubChem BioAssay (NCATS).
Where “and” joins values, the source holds several entries; their conditions need not be identical. Identical values can stand only once. Unmarked numbers belong to inactive results. Inconclusive results are not listed. Calls of active or inactive are those of the source. Unless noted, calls follow the shape of the dose curve; as a rule, active = well fitted curve in either direction with a large enough effect (not every such curve was filed as active); inconclusive = small, poorly fitted or top-dose-only effect, or another doubt; inactive = flat fitted curve, though single readings scatter.

Columns and labels:
[1] = target: Lysosomal acid glucosylceramidase (Homo sapiens) (UniProt P04062); experiment: Glucocerebrosidase-p2 (AID 348; in the data active = potency below about 10 µM; also: potency is read from the fitted curve at half-maximal effect); conditions: purified GBA, blue fluorogenic substrate, 40 min
Summary of the method: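 Compounds titrated from 0.6 nM upwards against 0.2 nM enzyme in pH 5.9 citric acid/KH2PO4, taurocholate, tween-20; blue fluorogenic substrate 80 uM, 40 min room temperature, stopped and read Ex 365/Em 440 for AC50.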

[2] = AP1 Signaling Pathway (AID 357); conditions: ME-180 AP-1-bla reporter, EGF-induced, beta-lactamase ratio, 5 h; at 7.69 µM (top of the series) unless noted;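 also: ME-180 reporter cells stimulated with EGF at its EC50 level; % is scaled to controls: 0 for no effect and ±100 for the full control effect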
Summary of the method: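 In this screen, ME-180 cells in Opti-MEM with 0.5% dialyzed FBS received EC50 EGF and compound titrations for 5 h. AP-1 reporter beta-lactamase was detected via CCF4 ratio, giving AC50 for positive and negative modulators.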

[3] = target: Cytochrome P450 1A2 (Homo sapiens) (UniProt P05177); experiment: p450-cyp1a2 (AID 410; calls by dose curve; also: potency is read from the fitted curve at half-maximal effect;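 as to activity change, negative = inhibition: -100% = full effect of reference inhibitor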); conditions: recombinant CYP1A2, luciferin-ME demethylation, luminescence; series mostly up to 11.4 µM
Summary of the method: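 Luminescent readout of luciferin formed from Luciferin-ME by human CYP1A2; data normalized against complete inhibition by 57 uM furafylline. Enzyme 20nM, substrate 100uM at Km, 100mM KPO4 buffer, 60 min reaction at room temperature.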

[4] = NFAT Signaling Pathway (AID 444); conditions: Jurkat NFAT-bla M1, carbachol, beta-lactamase ratio, 5 h; at 7.69 µM (top of the series) unless noted;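 also: carbachol stimulus at about its EC50 of 1 µM final; % is scaled to controls: 0 for no effect and ±100 for the full control effect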
Summary of the method: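 Jurkat cells carrying an NFAT-driven β-lactamase reporter and co-transfected muscarinic M1 receptor were treated with compound plus carbachol (1 uM final, an EC50 level) for 5 h at 37 °C. CCF4 loading followed for 1 h at RT; 460/530 nm ratio gave %activity.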

[5] = Stat Signaling Pathway (AID 446); conditions: ME-180 SIE beta-lactamase reporter, IL-6 stimulated, 5 h; at 7.69 µM (top of the series) unless noted;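 also: ME-180 cervical cancer cells given 40 pM IL-6 alongside compound; SIE-controlled beta-lactamase reporter measured as 460/530 nm FRET emission ratio; % is scaled to controls: 0 for no effect and ±100 for the full control effect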
Summary of the method: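 Reporter line: ME-180 cervical carcinoma, SIE-beta-lactamase. Treatment: compound with 40 pM IL-6, 5 hrs, 37 C, in low-serum OPTI-MEM with 10 mM HEPES pH 7.3. Detection: 460/530 nm fluorescence.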

[6] = target: Glucocorticoid receptor (Homo sapiens) (UniProt P04150); experiment: GR-GFP Redistribution (AID 450;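 active = compounds whose dose series gives a full or clear partial fitted curve of increased nuclear translocation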; also: potency is read from the fitted curve at half-maximal effect); conditions: U2OS GR-GFP nuclear translocation, laser cytometry, 2 h
[7] = target: Glucocorticoid receptor (Homo sapiens) (UniProt P04150); experiment: GR-EFC Redistribution (AID 451; calls by dose curve; also: potency is read from the fitted curve at half-maximal effect); conditions: CHO-K1 GR-EFC translocation, beta-gal luminescence, 2 h
Summary of the method: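 CHO-K1 cells stably expressing nuclear-localized β-gal enzyme acceptor and GR fused C-terminally to the enzyme donor fragment; ligand-driven nuclear translocation restores β-gal by complementation. Compounds titrated up to 46 uM final, 2 h at 37 °C; luminescence read.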

[8] = target: Mitogen-activated protein kinase 10 (Mus musculus) (UniProt Q61831); experiment: JNK3 AlphaScreen Assay (AID 530); conditions: JNK3 lysate, c-Jun phosphorylation; series mostly up to 11.4 µM;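 also: kinase came from lysate of stimulated human HepG2 cells; signal reports phosphorylation of biotinylated GST-cJun 1-79 at Ser73 with 10 µM ATP; % is scaled to controls: 0 for no effect and ±100 for the full control effect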
Summary of the method: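 Inhibitors reduce antibody binding to phosphorylated biotin-cJun, lowering AlphaScreen luminescence. Lysates from HepG2 cells pre-activated by IL-1beta plus TNF-alpha supplied JNK3; compounds were titrated.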

[9] = target: 3',5'-cyclic-AMP phosphodiesterase 4B (Homo sapiens) (UniProt Q07343); experiment: qHTS Assay for Inhibitors of PDE-IV (AID 607; active = well fitted activation curve with a large enough effect in the main read-out, with a control signal flat, not every such curve was filed as active; also: % of control where 0% means no effect); conditions: HEK293 ACTOne CNG channel cells, membrane potential fluorescence; series mostly up to 22.9 µM
Summary of the method: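 Cell-based read-out of cAMP via a modified cyclic nucleotide-gated channel and membrane potential dye (535/590 nm) in HEK293 cells expressing PDE4 endogenously. Compounds tested up to 22.9 uM final; 100 uM RO 20-1724 reference.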

Sequence of 3',5'-cyclic-AMP phosphodiesterase 4B (Homo sapiens) (Q07343 whole entry, looked up): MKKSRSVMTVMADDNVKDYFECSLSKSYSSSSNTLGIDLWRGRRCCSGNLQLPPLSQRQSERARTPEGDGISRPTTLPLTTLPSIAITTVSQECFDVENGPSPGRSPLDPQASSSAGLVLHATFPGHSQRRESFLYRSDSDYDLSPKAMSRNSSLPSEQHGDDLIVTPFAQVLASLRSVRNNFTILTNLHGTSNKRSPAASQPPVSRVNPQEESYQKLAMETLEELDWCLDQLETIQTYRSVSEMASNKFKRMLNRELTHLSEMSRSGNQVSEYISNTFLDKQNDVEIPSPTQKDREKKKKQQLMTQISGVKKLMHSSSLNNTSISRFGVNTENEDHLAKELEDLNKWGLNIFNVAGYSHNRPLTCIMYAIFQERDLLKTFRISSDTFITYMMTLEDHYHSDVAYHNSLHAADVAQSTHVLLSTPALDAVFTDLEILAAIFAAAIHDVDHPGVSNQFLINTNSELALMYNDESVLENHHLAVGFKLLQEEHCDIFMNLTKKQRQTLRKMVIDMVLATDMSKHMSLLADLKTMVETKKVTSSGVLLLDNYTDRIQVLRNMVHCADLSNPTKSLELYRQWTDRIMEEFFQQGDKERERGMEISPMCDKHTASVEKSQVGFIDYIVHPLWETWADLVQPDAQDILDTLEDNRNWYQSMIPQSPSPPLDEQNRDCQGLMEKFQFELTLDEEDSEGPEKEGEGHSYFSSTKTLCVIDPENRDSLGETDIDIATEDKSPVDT
Sequence of Glucocorticoid receptor (Homo sapiens) (P04150 whole entry, looked up, the tested form may be a part): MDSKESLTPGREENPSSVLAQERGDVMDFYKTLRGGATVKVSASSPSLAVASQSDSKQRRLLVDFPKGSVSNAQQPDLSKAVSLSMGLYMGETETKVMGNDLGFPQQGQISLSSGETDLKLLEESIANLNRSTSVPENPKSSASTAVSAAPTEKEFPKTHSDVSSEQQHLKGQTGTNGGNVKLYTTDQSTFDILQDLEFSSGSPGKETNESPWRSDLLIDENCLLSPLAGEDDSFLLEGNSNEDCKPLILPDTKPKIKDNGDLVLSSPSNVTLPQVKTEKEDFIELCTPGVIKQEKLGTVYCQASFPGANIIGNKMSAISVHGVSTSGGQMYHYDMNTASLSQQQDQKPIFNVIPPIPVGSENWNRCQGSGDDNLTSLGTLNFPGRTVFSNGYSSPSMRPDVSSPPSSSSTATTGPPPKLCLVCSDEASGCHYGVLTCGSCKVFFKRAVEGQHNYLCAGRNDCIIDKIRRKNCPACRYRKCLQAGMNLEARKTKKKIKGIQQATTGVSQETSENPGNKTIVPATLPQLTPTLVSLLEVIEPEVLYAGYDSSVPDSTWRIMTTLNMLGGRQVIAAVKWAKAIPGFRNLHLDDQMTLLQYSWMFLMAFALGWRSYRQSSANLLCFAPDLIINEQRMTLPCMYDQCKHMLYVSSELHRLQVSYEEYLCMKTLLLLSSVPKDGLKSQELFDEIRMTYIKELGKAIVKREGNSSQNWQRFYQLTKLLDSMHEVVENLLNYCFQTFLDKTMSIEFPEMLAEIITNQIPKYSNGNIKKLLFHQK
Sequence of Lysosomal acid glucosylceramidase (Homo sapiens) (P04062 whole entry, looked up): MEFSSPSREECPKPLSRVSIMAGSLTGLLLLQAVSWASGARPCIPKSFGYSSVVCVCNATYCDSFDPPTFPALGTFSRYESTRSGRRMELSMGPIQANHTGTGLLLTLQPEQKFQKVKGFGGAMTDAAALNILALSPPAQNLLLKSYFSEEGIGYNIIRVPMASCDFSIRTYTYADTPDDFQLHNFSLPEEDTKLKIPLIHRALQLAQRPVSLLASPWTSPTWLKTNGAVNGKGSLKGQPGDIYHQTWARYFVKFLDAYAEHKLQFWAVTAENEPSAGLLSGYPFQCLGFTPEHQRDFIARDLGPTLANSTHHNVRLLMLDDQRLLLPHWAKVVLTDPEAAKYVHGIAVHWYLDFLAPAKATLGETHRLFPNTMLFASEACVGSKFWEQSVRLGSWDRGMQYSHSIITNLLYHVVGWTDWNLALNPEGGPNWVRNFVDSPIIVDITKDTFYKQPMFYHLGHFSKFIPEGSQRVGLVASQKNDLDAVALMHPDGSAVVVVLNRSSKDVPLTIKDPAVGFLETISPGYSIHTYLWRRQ
Sequence of Cytochrome P450 1A2 (Homo sapiens) (P05177 whole entry, looked up): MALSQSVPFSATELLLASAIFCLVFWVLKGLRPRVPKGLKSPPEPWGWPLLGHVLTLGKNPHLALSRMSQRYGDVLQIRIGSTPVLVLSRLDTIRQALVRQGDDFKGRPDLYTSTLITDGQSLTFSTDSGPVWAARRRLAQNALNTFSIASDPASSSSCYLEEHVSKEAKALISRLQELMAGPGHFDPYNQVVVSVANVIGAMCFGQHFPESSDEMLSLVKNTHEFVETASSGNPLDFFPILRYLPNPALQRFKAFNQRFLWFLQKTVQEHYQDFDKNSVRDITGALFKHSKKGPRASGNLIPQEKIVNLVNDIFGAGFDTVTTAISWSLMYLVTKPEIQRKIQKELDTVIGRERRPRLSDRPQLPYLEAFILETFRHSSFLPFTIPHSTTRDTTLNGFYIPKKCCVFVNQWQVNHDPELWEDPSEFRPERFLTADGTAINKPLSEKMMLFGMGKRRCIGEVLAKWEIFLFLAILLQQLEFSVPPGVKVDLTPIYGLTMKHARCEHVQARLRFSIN

SMILES | Potency [1] [µM] | activity change, negative = inhibition [2] | Potency [3] | activity change, negative = inhibition [4] | activity, negative = inhibition [5] | Potency [6] | Potency [7] | Potency [8] | Potency [9] | activity change, negative = inhibition [3]
Nc1ncnc2nn([C@H]3O[C@@H](CO)[C@@H](O)[C@H]3O)nc12 | > 11.4 | -9.36% | inactive | 5.89% | -5.99% | > 46 µM | > 9.22 µM | inactive | inactive | 
Clc1ccccc1C(Nc1cnccn1)Nc1cnccn1 | > 11.4 | 8.81% |  | 6.25% | -2.8% | > 46 µM | > 9.22 µM | inactive | inactive | -18% [at 2.29 µM]
Nc1cc(C(=O)O)[nH]c(=O)n1 | > 11.4 | 3.6% | inactive | 8.92% | 13.8% | > 46 µM | > 9.22 µM | inactive | inactive | 
Nc1nc(N)c2[nH]c(CNc3ccc(C(=O)O)cc3)nc2n1 | > 11.4 | -2.88% | inactive | 23.3% | -0.181% | > 46 µM | > 9.22 µM | inactive | inactive | 
Nc1nc2c(ncn2[C@@H]2C=C[C@@H](CO)C2)c(=O)[nH]1 | > 11.4 | 2.92% | inactive | 10.3% | 5.37% | > 46 µM | > 9.22 µM | inactive | inactive | 
O=C(O)CCCCn1ccc(=O)[nH]c1=O | > 11.4 | 9.63% | inactive | -9.32% | 4.56% | > 46 µM | > 9.22 µM | inactive | inactive | 
NCC(=O)Nc1ccc(Cl)cc1C(=O)c1ccc[nH]1 | > 11.4 | -2.05% | 3.16 µM (active) | -24.8% | -3.02% | > 46 µM | > 9.22 µM | inactive | inactive | 
COc1ccc2c3c([nH]c2c1)[C@H]1C[C@@H]2[C@@H](C[C@@H](O)[C@H](OC)[C@H]2C(=O)O)CN1CC3 | > 11.4 | -5.49% | inactive | 0.887% | -7.32% | > 46 µM | > 9.22 µM | inactive | inactive | 
O=C(O)CCCSc1ccccc1 | > 11.4 | -2.81% | inactive | -1.05% | 4.11% | > 46 µM | > 9.22 µM | inactive | inactive | 
CC(=O)[C@H]([C@@H](c1ccccc1)N1CCOCC1)N1CCOCC1 | > 11.4 | 4% | inactive | 15.1% | 4.56% | > 46 µM | > 9.22 µM | inactive | inactive | 
C(=Nc1cnc2ccccc2c1)c1ccc2ccccc2n1 | > 11.4 | -2.4% | 3.98 µM (active) | 3.2% | -6.04% | > 46 µM | > 9.22 µM | inactive | inactive | 
Cc1ccc(S(=O)(=O)N=Nc2c(O)[nH]c3cc(O)c(C(=O)O)cc23)cc1 | > 11.4 | -1.74% |  | 7.79% | 0.979% | > 46 µM | > 9.22 µM | inactive | inactive | -15.8% [at 2.29 µM]
CN(C(=O)c1ccncc1)c1ccccc1 | > 11.4 | -3.23% | inactive | 6.33% | 0.69% | > 46 µM | > 9.22 µM | inactive | inactive | 
CC(=NC1CCCCC1)c1ccccc1O | > 11.4 | 6.06% | inactive | 16.7% | 11% | > 46 µM | > 9.22 µM | inactive | inactive | 
CCOC(=O)c1c(C)c(C)n2c1NC(=O)C2 | > 11.4 | 3.42% | 2 µM (active) | -19.4% | -3.92% | > 46 µM | > 9.22 µM | inactive | inactive | 
NC(N)=Nc1ccc(-c2ccc(N=C(N)N)cc2)cc1 | > 11.4 | 1.56% | inactive | 4.39% | 0.358% | > 46 µM | > 9.22 µM | inactive | inactive | 
O[C@H](COc1ccccc1)CN1CCCCC1 | > 11.4 | -1.24% | inactive | 2.42% | 10.3% | > 46 µM | > 9.22 µM | inactive | inactive | 
O=S(=O)(C[C@H](O)C(Cl)(Cl)Cl)NNc1ccccc1 | > 11.4 | -0.0496% |  | 2.68% | 5.12% | > 46 µM | > 9.22 µM | inactive | inactive | 0.8% [at 2.29 µM]
CN(C)CCOC(=O)c1ccc(N)cc1 | > 11.4 | 4.6% | inactive | -0.262% | -3.48% | > 46 µM | > 9.22 µM | inactive | inactive | 
CC(=O)[C@]1(O)CC[C@@H]2[C@H]3C[C@@H](C)C4=CC(=O)CC[C@@]4(C)[C@H]3[C@@H](O)C[C@]21C | > 11.4 | -0.0488% |  | 16.8% | -9.62% | < 2.95e-05 µM (active) | 0.0236 µM (active) | inactive | inactive | -2% [at 2.29 µM]
NC(N)=NC(N)=Nc1ccc(S(=O)(=O)O)cc1 | > 11.4 | 1.18% | inactive | 0.0165% | -0.308% | > 46 µM | > 9.22 µM | inactive | inactive | 
CCC(C)(C)c1ccc(Oc2cccc(C(=O)O)c2)cc1 | > 11.4 | -11.1% | inactive | -3.61% | -0.214% | > 46 µM | > 9.22 µM | inactive | inactive | 
O=C(CN1C(=O)c2ccccc2C1=O)NC1(C(=O)O)CCCC1 | > 11.4 | -5.19% |  | -0.506% | 7.15% | > 46 µM | > 9.22 µM | inactive | inactive | -2.1% [at 2.29 µM]
NC(N)=N/N=C(\c1ccc(Cl)cc1)C1CC1 | > 11.4 | 8.61% | 0.794 µM (active) | -17.9% | -1.61% | > 46 µM | > 9.22 µM | inactive | inactive | 
Cc1ccc(S(=O)(=O)N[C@H](CO)C(=O)O)cc1 | > 11.4 | 1.84% | inactive | -20.5% | 0.571% | > 46 µM | > 9.22 µM | inactive | inactive | 
c1nc(NCCc2cnc[nH]2)c2[nH]cnc2n1 | > 11.4 | 3.43% | 5.01 µM (active) | 6.94% | 0.609% | > 46 µM | > 9.22 µM | inactive | inactive | 
CC(=O)/C(=N\N=C(N)N)c1ccccc1 | > 11.4 | 8.04% |  | -0.66% | 7.52% | > 46 µM | > 9.22 µM | inactive | inactive | -17.2% [at 2.29 µM]
CC(=O)O[C@H]1CC[C@@]2(C)[C@@H](CC[C@H]3[C@H]2CC(=O)[C@@]2(C)[C@@H]3C[C@H]3CC(C)=CC(=O)[C@H]32)C1 | > 11.4 | 5.01% |  | 22% | -1.11% | > 46 µM | > 9.22 µM | inactive | inactive | -9% [at 2.29 µM]
O=C(O)C1=C/C(=C(/c2ccccc2)c2cc(C(=O)O)c(O)c3ccccc23)c2ccccc2C1=O | > 11.4 | 1.91% and 8.74% | inactive | 12% and -21.2% | 2.38% and 8.71% | > 46 µM | > 9.22 µM | inactive | inactive | 
